21 molecules from PubChem BioAssay (NCI) can be followed below.

About 79,000 compounds went through this panel and 15% of them were active in at least one assay; those are over-represented in the sample as a whole. Unmarked numbers belong to inactive results. Active and inactive are the calls of the source. Cut-off read from the data, not from the text of the source: active = growth inhibition above about 70%; inactive = the rest.

Experiment [1] in a line: NCI Yeast Anticancer Drug Screen. Data for the rad50 strain (AID 155).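 Note: 0% = growth of vehicle-only cultures of the same strain.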 The following applies: S. cerevisiae rad50 strain growth inhibition; at 50.0 µM; hits give high values. An outline of the steps: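 Genetically altered yeast (DNA repair pathway); compound treatment; growth inhibition vs vehicle ctrl.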
The nature of experiment [2]: NCI Yeast Anticancer Drug Screen. Data for the mec2-1 strain (AID 157). The settings on record: S. cerevisiae mec2-1 strain, at 50.0 µM, hits give high values. An outline of the steps: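 Vehicle-treated cultures served as reference for growth inhibition of compound-exposed mec2-1 yeast.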
Experiment [3] is described as follows: NCI Yeast Anticancer Drug Screen. Data for the sgs1 mgt1 strain (AID 161).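 Note: 0% = growth of cultures given vehicle only.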 The following applies: S. cerevisiae sgs1 mgt1 strain, at 50.0 µM, hits give high values. In a few lines:
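Genetically altered yeast, compound exposure, growth inhibition relative to vehicle.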

Experiment [4] in a line: NCI Yeast Anticancer Drug Screen. Data for the cln2 rad14 strain (AID 165).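 Note: 0% = growth equal to vehicle treated cultures.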 The following applies: S. cerevisiae cln2 rad14 strain, at 50.0 µM, hits give high values. In a few lines: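 Each compound was tested on cln2 rad14 yeast. Inhibition of growth was calculated against vehicle-exposed controls.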
The nature of experiment [5]: NCI Yeast Anticancer Drug Screen. Data for the bub3 strain (AID 167). The following applies: S. cerevisiae bub3 mutant strain, at 50.0 µM, hits give high values. In a few lines: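 Yeast carrying a defined mutation is treated with each compound, and growth is compared with that of vehicle-exposed cells to give inhibition.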
The nature of experiment [6]: NCI Yeast Anticancer Drug Screen. Data for the mlh1 rad18 strain (AID 175). The settings on record: S. cerevisiae mlh1 rad18 strain growth inhibition; at 50.0 µM; hits give high values. In a few lines:
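Vehicle-treated cultures served as the reference for growth inhibition in a yeast strain carrying DNA damage repair alterations exposed to each compound.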

Consider `CCCS(=O)(=O)N1CCCC1`, for which the growth inhibition in experiment [1] was -1.25%; in experiment [2] it was -15.8%; in experiment [3] it was -2.1%; in experiment [4], -34.5%; in experiment [5], -24.4%; in experiment [6] it was -19.4%.
As for `COc1ccccc1/C=C1\CCC(CN(C)C)C1=O` (stereo unspecified), the growth inhibition in experiment [1] was 82.2% (active); in experiment [2], 89.5% (active); in experiment [3], 91.8% (active); in experiment [4] it was 55.4%; in experiment [5], 91.1% (active); in experiment [6], 92.2% (active).
In the case of `CC1=C(C(=O)Nc2cc(C)ccn2)CCO1`, the growth inhibition in experiment [1] was 4.55%; in experiment [2] it was -11.4%; in experiment [3], -7.2%; in experiment [4], -33%; in experiment [5], 11.7%; in experiment [6], 15%.
`CC1CCCC2C(=O)OC(=O)C12` (stereo unspecified): the growth inhibition in experiment [1] is -5.3%; in experiment [2] it was -9.6%; in experiment [3] it was -13.1%; in experiment [4], -60.6%; in experiment [5] it was -21.1%; in experiment [6], -11.4%.
Turning to `O=C(O)c1c[nH]c2cc(OCc3ccccc3)ccc2c1=O`, the growth inhibition in experiment [1] was -4.1%; in experiment [2], -44.4%; in experiment [3] it was -45.5%; in experiment [4], -7.15%; in experiment [5], -21.1%; in experiment [6], 7.75%.
As to `COc1ccc(-c2c3c(nc4nc(SC)nc(SC)c24)CCCC3)cc1OC`, the growth inhibition is 1.15% in experiment [1]; -10.4% in experiment [2]; 1.25% in experiment [3]; 1.15% in experiment [4]; -2.65% in experiment [5]; 6.8% in experiment [6].
Consider `O=C(c1ccccc1)N1C(=O)c2ccccc21`, for which the growth inhibition in experiment [1] was -11.1%; in experiment [2], 5.75%; in experiment [3] it was -12.8%; in experiment [4] it was -16.3%; in experiment [5] it was 9.5%; in experiment [6], -15.5%.
With `Oc1ccc(Cl)c2cccnc12`, the growth inhibition is 98.9% (active) in experiment [1]; 99.5% (active) in experiment [2]; 99.2% (active) in experiment [3]; 97.8% (active) in experiment [4]; 99.3% (active) in experiment [5]; 97.7% (active) in experiment [6].
Turning to `O=C(NC[N+]12CCO[B-]1(c1ccc(Cl)cc1)OCC2)c1ccccc1O` (stereo unspecified), the growth inhibition in experiment [1] is 19.2%; in experiment [2] it was 0.25%; in experiment [3], 24.1%; in experiment [4], 25%; in experiment [5], 24%; in experiment [6], 56.3%.
In the case of `CC(=O)C(CCN(C)C)c1ccc2c(c1)CCc1ccccc1-2` (stereo unspecified), the growth inhibition is 13.3% in experiment [1]; 5.65% in experiment [2]; 19.4% in experiment [3]; -8.45% in experiment [4]; 13.3% in experiment [5]; 27.6% in experiment [6].
In the case of `COc1ccc(-c2nnc(N)o2)cc1OC`, the growth inhibition is -34% in experiment [1]; -10.3% in experiment [2]; -16.1% in experiment [3]; 6.35% in experiment [4]; -13.9% in experiment [5]; -24.9% in experiment [6].
With `c1ccc2cc3ccccc3cc2c1`, the growth inhibition in experiment [1] was 5.75%; in experiment [2], 10.7%; in experiment [3], -18.5%; in experiment [4] it was -42.6%; in experiment [5], -0.85%; in experiment [6], 3.7%.
In the case of `CCN/C(C)=C\C(=O)OCC`, the growth inhibition in experiment [1] was -0.9%; in experiment [2], 8.95%; in experiment [3], -0.65%; in experiment [4], -17.2%; in experiment [5], -9.95%; in experiment [6], 1.25%.
Regarding `NCCc1ccc(O)c(O)c1`, the growth inhibition in experiment [1] is -4.4%; in experiment [2] it was -4.2%; in experiment [3], -1.55%; in experiment [4], 4.25%; in experiment [5], -1.45%; in experiment [6], 1.85%.
In the case of `Cc1ccc(NC(=O)Oc2cc(C)c(Cl)cc2C(C)C)cc1`, the growth inhibition was -3.9% in experiment [1]; 54.2% in experiment [2]; 43% in experiment [3]; -28.2% in experiment [4]; 51.4% in experiment [5]; 65% in experiment [6].
For `COC1=C(O)C(=O)N(C)C(=O)C1`, the growth inhibition was 20.4% in experiment [1]; 9.35% in experiment [2]; 29.2% in experiment [3]; 0.75% in experiment [4]; -14.7% in experiment [5]; 10.8% in experiment [6].
`CC(=O)OC(C)(C#N)C(C)(C#N)OC(C)=O` (stereo unspecified): the growth inhibition is -13.3% in experiment [1]; -6.4% in experiment [2]; -1.1% in experiment [3]; -37.1% in experiment [4]; -8.75% in experiment [5]; -20.3% in experiment [6].
As for `C(=N\N(CCCCN(/N=C/c1ccccc1)c1ccccc1)c1ccccc1)/c1ccccc1`, the growth inhibition in experiment [1] is 38.5%; in experiment [2], 11.2%; in experiment [3], 13.8%; in experiment [4], 21.8%; in experiment [5] it was -11.8%; in experiment [6] it was 23.9%.
As to `Nc1cccc(CC(=O)c2ccccc2)n1`, the growth inhibition is -4.3% in experiment [1]; -11% in experiment [2]; -7.9% in experiment [3]; -8.55% in experiment [4]; -3.05% in experiment [5]; -13.1% in experiment [6].
For `CCOC(=O)c1c[nH]c2ccc(-c3ccccc3)cc2c1=O`, the growth inhibition is 4.65% in experiment [1]; 39.8% in experiment [2]; 4.6% in experiment [3]; 20.4% in experiment [4]; 40.7% in experiment [5]; 24.9% in experiment [6].
For `CCc1nc2c([nH]1)c(=O)n(C)c(=O)n2C`, the growth inhibition in experiment [1] was 35%; in experiment [2], -4.6%; in experiment [3], 11.6%; in experiment [4], 16.5%; in experiment [5], -20.6%; in experiment [6], 20.4%.
